Screening results deposited in PubChem by National Center for Advancing Translational Sciences (NCATS).
Most compounds without a hit are left out; they make up all but 5.2% or so of the library.
TSHR ag: activates the human thyroid stimulating hormone receptor; P16473; HEK293-CNG-TSHR cells (CNG channel as cAMP sensor), membrane potential dye, cAMP; Potency, µM (doses to about 57.1 µM), inactives show top-dose activation, actives largely listed as activators; hit rate 0.48% among 73,000; active = well fitted activation curve with a large enough effect in the main read-out, with a control signal flat, not every such curve was filed as active; inconclusive = small, poorly fitted or top-dose-only effect, or a change in a side signal; inactive = no such curve, though single readings can be large or run the other way; % of control where 0% means no effect;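 note: the control signal comes from parental cells without the receptor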
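HEK 293 cells stably expressing TSHR and a cAMP-gated CNG channel; parental CNG-only cells as counterscreen. Cells preloaded 60 min with membrane potential dye plus 100 uM RO 20-1724, then compound 30 min; fluorescence read at 590 nm.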
Luciferase inh: blocks Photinus pyralis firefly luciferase activity; P08659; purified firefly luciferase, luminescence, 8 min; Potency, µM (highest dose often 57.1 µM), for the others: at the highest dose activity change, negative = inhibition, actives largely listed as inhibitors; hit rate 2.2% among 72,000; AID 411; note: % is set by controls: 0 for no effect and ±100 for the full control effect; nearly all actives have a fitted effect of over 40% in size
Target sequence (P08659 whole entry, looked up): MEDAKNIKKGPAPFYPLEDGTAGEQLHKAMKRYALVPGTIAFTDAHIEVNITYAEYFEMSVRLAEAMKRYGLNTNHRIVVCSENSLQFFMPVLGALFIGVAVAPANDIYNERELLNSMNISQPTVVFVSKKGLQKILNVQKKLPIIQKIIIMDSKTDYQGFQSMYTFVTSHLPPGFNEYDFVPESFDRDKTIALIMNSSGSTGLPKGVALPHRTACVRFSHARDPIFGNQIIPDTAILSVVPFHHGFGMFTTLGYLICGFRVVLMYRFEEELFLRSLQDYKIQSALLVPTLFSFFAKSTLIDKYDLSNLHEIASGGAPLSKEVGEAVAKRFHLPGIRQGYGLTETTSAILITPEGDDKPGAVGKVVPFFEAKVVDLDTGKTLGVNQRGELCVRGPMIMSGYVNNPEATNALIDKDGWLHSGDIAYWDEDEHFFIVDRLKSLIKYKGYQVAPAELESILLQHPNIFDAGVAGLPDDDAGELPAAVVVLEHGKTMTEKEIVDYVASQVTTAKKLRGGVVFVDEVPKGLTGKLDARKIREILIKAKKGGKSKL
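Inhibition of light generation by firefly luciferase from ATP and luciferin was profiled with concentration-response curves per sample, ATP held at 10 uM within the enzyme's linear range. Plates were read by luminescence after an 8-minute ambient incubation.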
Bst PK mod: alters activity of Bacillus stearothermophilus pyruvate kinase; Potency, µM; AID 361; hit rate 1.2% among 51,000; purified pyruvate kinase, luminescence ATP production; ribose 5-phosphate activator present at AC10; in the data active = potency below about 11 µM; inconclusive = mostly about 12 µM to 25 µM;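 the screen sought inhibitors and activators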;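 note: scaled between full activation by ribose 5 phosphate and full inhibition by luteolin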
HEK293 cAMP cs: parental HEK293 cAMP activation (counter-screen); parental HEK293 CNG cAMP sensor, membrane potential fluorescence; hit rate 2.5% among 73,000; Potency, µM (titrated, usually from 57.1 µM), for inactives: top-dose activation, actives largely listed as activators; AID 938; note: % of control where 0% means no effect; nearly all actives have a fitted effect of over 55% in size
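Parental HEK 293 cells stably expressing a cAMP-gated CNG channel were loaded with membrane potential dye containing 100 uM RO 20-1724 for 60 min. Compound added for 30 min; depolarization read as fluorescence intensity at 590 nm.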
* = called active by the depositor; i = inactive; ? = inconclusive; nt = no result given; [ ] = remark or other dose. Unless noted, calls come from the whole dose curve; as a rule, active = well fitted curve in the direction sought with a large enough effect; inconclusive = small, poorly fitted or top-dose-only effect, or another doubt; inactive = no such curve, though single readings can be large; an effect the other way counts as inactive or inconclusive. Potency is the fitted concentration of half-maximal effect.

SMILES	TSHR ag	Luciferase inh	Bst PK mod	HEK293 cAMP cs
Cc1cccc2cc(CN(Cc3nnnn3C3CCCC3)C3CCCCC3)c(=O)[nH]c12	?	3.3%	>57	?
CCCC(c1nnnn1Cc1ccc(OC)cc1)N1CCN(c2ccccc2OC)CC1 (stereo unspecified)	?	1.6%	>57	25.1µM*
CCCSc1nnc2n(-c3ccccc3OC)c(=O)c3c4c(sc3n12)CCC4	nt	-0.5%[25.5 µM]	?	nt
Cc1c(C(=O)N2CCN(c3ncccn3)CC2)sc2nc3n(c(=O)c12)CCCC3	nt	2.4%	>57	10.0%
COc1cccc(-c2cc(C(F)(F)F)nc(NCc3ccco3)n2)c1	?	-2.1%	>57	?
CCOC(=O)C1=C(N)OC2=C(C(=O)CC(C)(C)C2)C1c1ccco1 (stereo unspecified)	?	-7.0%	>57	25.1µM*
Cc1csc(NC(=O)c2ccccc2C(=O)O)n1	5.0%	0.1%	>57	-2.4%
Cc1ccc(-n2cc3c(=O)n(C)c(=O)n(C)c3c2)cc1C	-1.0%	-16.1%	10*	-1.1%
COc1ccc(-c2cc(C(F)(F)F)nc(NCc3ccco3)n2)cc1OC	?	-0.4%	>57	10µM*
Cc1ccc2cc(C#N)c(NCCNC(=O)C3CC3)nc2c1C	?	-0.4%	>57	25.1µM*
CCOC(=O)C(Sc1nnc2c3ccccc3n(CC)c2n1)C(=O)OCC	nt	-1.9%	>57	3.2%
COC(=O)[C@@]1(Cc2ccccc2)[C@H]2c3cc(C(=O)N(C)C)n(Cc4ccc(S(C)(=O)=O)cc4)c3C[C@H]2CN1C(=O)c1ccccc1	?	nt	nt	15.8µM*
COc1ccc(C(=O)CSc2nnc(-c3cc4ccccc4cc3O)n2Cc2ccco2)cc1	?	1.7%	>57	?
COC(=O)[C@@]1(Cc2ccccc2)[C@H]2c3cc(C(=O)N4CCCC4)n(Cc4ccccc4)c3C[C@H]2CN1C(=O)c1ccccc1	?	nt	nt	1.26µM*
CCCC(c1nnnn1Cc1cccs1)N1CCN(c2ccc(OC)cc2)CC1 (stereo unspecified)	?	2.5%	>57	?
O=c1oc2ccccc2n1CSc1nc2ccccc2s1	?	-4.0%	>57	25.1µM*
CN1CCN(c2ncc3nc(-c4cccs4)c(=O)n(-c4ccccc4)c3n2)CC1	-9.3%	1.6%[11.4 µM]	nt	7.5%
COc1cccc(-c2cc(C(=O)N3CCCCC3C)no2)c1 (stereo unspecified)	?	20µM*	nt	?
COc1ccc2c(Cl)cc(NC(=S)Nc3ccccc3)nc2c1	-1.0%[11.4 µM]	3.2%[11.4 µM]	nt	7.9%[11.4 µM]
Cn1c(=O)n(CCc2ccccc2)c(=O)c2c1nc1n2CCCN1c1ccc(F)cc1	-12.1%	-0.3%	>57	3.2%
O=C(CCn1nnc2ccccc2c1=O)N[C@H](C(=O)O)c1ccccc1	-0.3%	1.7%	>57	-1.1%
Cc1c(N(C(=O)c2cc(=O)[nH]c3ccccc23)C(C)C)c(=O)n(-c2ccccc2)n1C	18.2%	1.6%	>57	2.5%
O=C(c1ccc(F)cc1)N1CCN(C2CC3CCC2C3)CC1 (stereo unspecified)	-2.7%	1.6%	>57	19.2%
CCOc1cc(C#N)c(NC(=O)c2ccco2)cc1OCC	4.8%	0.1%	>57	13.7%
CCOc1ccc(C(=O)Nc2cc(C)on2)cc1	4.2%	10µM*	nt	8.4%
SMILES	TSHR ag	Luciferase inh	Bst PK mod	HEK293 cAMP cs
CCCCN1CCCCC1C(=O)Nc1c(C)cc(C)cc1C (stereo unspecified)	?	-28.0%	>57	20µM*
c1ccc(CC2=NCCN2)cc1	?	-0.6%[25.5 µM]	nt	?
COCCCn1c(SCC(=O)OC2CCCCC2)nnc1-c1cccs1	?	-24.2%	nt	?
Nc1cc(N)nc(SCC(=O)Nc2ccc(Br)cc2Cl)n1	-15.4%	1.0%	>57	-17.9%
O=C(NCc1nc2ccccc2[nH]1)[C@H]1C[C@@H]1[C@H](NP(=O)(c1ccccc1)c1ccccc1)c1ccccc1	?	nt	nt	12.6µM*
COc1ccc2c(c1)c(=O)c(Br)c(C)n2Cc1ccccc1	?	-2.0%	nt	31.6µM*
Clc1ccccc1OCc1nc(-c2ccccn2)no1	?	10µM*	i	-55.1%
